From PubChem BioAssay
Rows were chosen to be rich in hits. Some 21% of all compounds tested hit in one or more screens of this group.
Cycloheximide cs – affects cycloheximide protein synthesis inhibition readout, counter-screen. AID 2314. max response, %. cell reporter, cycloheximide protein synthesis inhibition counterscreen. 12% of 300,000 active; in the data active = max response mostly above about 13%, no sharp cut-off; inactive = mostly below about 14%; note: read at 38.3 µM for the half of the compounds with a filed dose; 0% is about no effect
Pf growth 96h – P. falciparum growth inhibition at 96 hours. P. falciparum luciferase reporter growth, 96 h. Potency, µM (highest dose often 28.7 µM), for inactives: top-dose activity change, negative = inhibition, usual class: inhibitors. 6.9% of 320,000 active. AID 504834; note: potency is the fitted concentration of half-maximal effect; % is set by controls: 0 for no effect and ±100 for the full control effect
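Parasite growth measured via integrated firefly luciferase reporter in P. falciparum. Infected erythrocytes at 2% hematocrit, 0.05% parasitemia final were treated 96 hours at 37 C under 5% CO2, and luminescence was read.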
Pf growth 48h – inhibits P. falciparum growth in the first generation, 48 h | P. falciparum luciferase growth in erythrocytes, 48 h | Potency, µM (highest dose often 28.7 µM), for the others: at the top dose activity change, negative = inhibition, actives largely listed as inhibitors | 5.9% of 310,000 active; note: potency is the fitted concentration of half-maximal effect; % is set by controls: 0 for no effect and ±100 for the full control effect
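Compounds are pin-transferred into medium, infected erythrocytes (2% hematocrit, 0.1% parasitemia final) are added, and plates sit one parasite generation at 37 C in 5% CO2. Detection reagent is then added and luminescence measured.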
HCV inh – HCV inhibition; AID 651820; Huh7.5.1 HCVcc-Cre infection, luciferase reporter, 44 h; 3.4% of 340,000 active; Potency, µM (series often up to 41.8 µM), without a hit: at the top dose activity change, negative = inhibition, most hits filed as inhibitors; note: potency is the fitted concentration of half-maximal effect; % is set by controls: 0 for no effect and ±100 for the full control effect
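Antiviral activity was scored by luciferase reporter output from cells infected with HCVcc-Cre (~0.5 moi) in presence of compound, 44 h infection period, cells seeded 1,000/well 4 h prior.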
AMA1-RON2 inh – inhibitors of Plasmodium falciparum AMA1-RON2 interaction. AID 720542. AlphaScreen AMA1-biotinylated RON2 peptide binding. Potency, µM (top dose mostly 58.2 µM), for the others: at the highest dose activity change, negative = inhibition, actives largely listed as inhibitors. 0.2% of 360,000 active;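 note: potency is the fitted concentration of half-maximal effect; 0% = vehicle wells and -100% = peptide control; nearly all actives have a fitted effect of over 45% in size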
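AMA1 (3D7) with his tag at 25 nM final met compounds first, then biotinylated RON2 peptide at 25 nM; detection used donor plus acceptor beads, 10 µg/mL apiece, read by AlphaScreen after 30 min at room temperature.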
Shiga inhibitor – Shiga toxin inhibition; Vero cells, Shiga toxin protein synthesis inhibition reporter; inhibition, % at 38.7 µM; AID 2315; 9.2% of 290,000 active; in the data active = inhibition mostly above about 28%, no sharp cut-off; inactive = mostly below about 43%; note: 0% is about no effect
* marks the source's active call; other numbers are inactive results; i = inactive; ? = inconclusive; nt = no result given; + = active, no number; [ ] = remark or other dose. Unless noted, calls come from the whole dose curve; as a rule, active = well fitted curve in the direction sought with a large enough effect; inconclusive = small, poorly fitted or top-dose-only effect, or another doubt; inactive = no such curve, though single readings can be large; an effect the other way counts as inactive or inconclusive.

SMILES | Cycloheximide cs | Pf growth 96h | Pf growth 48h | HCV inh | AMA1-RON2 inh | Shiga inhibitor
Cn1c(Cn2cnc([N+](=O)[O-])n2)nnc1SCC(=O)Nc1ccccc1 | -3.0 | 2.94µM* | 14.1% | -0.6% | 30.0% | -32.8
Cc1onc(-c2ccccc2)c1-c1nnc(COC(=O)c2ccc(F)cc2)o1 | nt | nt | nt | nt | 40.0% | nt
CCOc1c2ccoc2nc2c(OC)c(OC)ccc12 | 17.7* | 44.2% | 29.4% | ? | 6.0% | 17.6
Cn1c(NCc2c(O)ccc3ccccc23)nc2ccccc21 | 6.9 | 62.4% | nt | ? | -14.1% | 33.3
CCNC(=O)C1CCCN(C(=O)c2cnc3ccccc3n2)CC1 (centres undefined) | nt | nt | nt | nt | 6.0% | nt
O=C(NC(Cc1ccc(O)cc1)C(=O)O)c1ccc2c(c1)OCO2 (centres undefined) | nt | 5.8% | 7.1% | -3.6% | 11.6% | nt
CC(=NNC1=NCCN1)c1cnn(C2=NCCN2)c1C | nt | nt | nt | nt | 12.6% | nt
COC(=O)c1ccccc1NC(=O)NC1CCC(C)CC1 (centres undefined) | 16.3* | 11.6% | 56.4% | -10.0% | 1.1% | 33.7*
COc1ccc(-c2c(C#N)c(N)nc3c2CCC3)cc1 | 20.4* | 4.1% | ? | ? | 16.6% | 15.2
O=C(N/N=C\c1ccc[nH]1)c1cncc(Br)c1 | 1.2 | 18.0% | 37.7% | 13.6% | 64.0% | -2.2
C[C@@H](NC(=O)[C@@H]1CCCN1C(=O)[C@@H]1CCCN1C(=O)c1cccc(Cl)c1)c1ccccc1 | nt | nt | nt | nt | 0.4% | nt
COc1ccccc1Nc1nc(-c2ccccc2)nc2ccccc12 | -1.0 | -1.2% | 6.2% | 10µM* | 89.8% | -5.5
CCCN1CCC(NC(=S)Nc2ccc([N+](=O)[O-])cc2)CC1 | 10.2* | ? | 3.7µM* | ? | 0.6% | 25.7
CC1CCN(Cc2c(C(=O)N/N=C/c3cc(Br)ccc3O)nnn2-c2nonc2N)CC1 | -2.8 | ? | ? | 3.55µM* | 63.8% | -2.7
COc1ccc(OC)c(Cc2nnc(CCC(=O)NC3CCCCC3)o2)c1 | 25.0* | 13.1µM* | 17.8% | -1.9% | -1.5% | 29.0*
Nc1c(C(=O)NCC2CCCO2)sc2nc3c(c(-c4ccco4)c12)CC/C3=C\c1ccco1 (centres undefined) | 15.3 | ? | ? | ? | 8.91µM* | 10.9
COc1ccc(-c2ccc(C(=O)O)c(=O)[nH]2)cc1 | -1.3 | 69.8% | 70.7% | 15.2% | -14.6% | -10.9
COc1cc(/C=C(\C#N)c2ccccn2)ccc1OCC(=O)Nc1ccc(Br)cc1 | 1.3 | 19.4% | -2.9% | -7.9% | 1.1% | 7.7
COCCCNC(=O)COC(=O)c1ccc(-c2nc3ccccc3s2)s1 | 47.5* | 227.1% | i | 13.9% | 2.5% | 75.7*
Cc1ccc(C)c(C(=O)CN2C(=O)NC3(CCc4ccccc43)C2=O)c1 (centres undefined) | nt | 14.7µM* | ? | -7.9% | 7.5% | nt
O=C(CN1C(=O)COc2ccccc21)Nc1ccc2c(c1)OCCO2 | 11.9 | ? | 15.7% | nt | -1.9% | 31.7
CCOc1cc(C(=S)N2CCN(C)CC2)ccc1OCC(=O)N1CCOCC1 | 0.7 | ? | 3.3% | 10.8% | 7.4% | -3.1
N#Cc1ccccc1NC(=O)COC(=O)c1ccc2c(c1)OCCO2 | 19.3* | 34.2% | 71.0% | -5.1% | -5.8% | 29.2
O=C(c1ccc(-n2c(SCc3cc(F)ccc3F)nc3ccccc3c2=O)cc1)N1CCOCC1 | -1.3 | 14.9% | ? | 44.7% | -0.1% | 11.8
N#Cc1cccc(NC(=O)Nc2cccs2)c1 | -1.8 | nt | ? | -12.8% | -3.7% | 19.6
SMILES | Cycloheximide cs | Pf growth 96h | Pf growth 48h | HCV inh | AMA1-RON2 inh | Shiga inhibitor
S=C(N/N=C1\CCc2ccccc21)NC1CCCCC1 | 32.5* | -49.6% | ? | 8.91µM* | 33.0% | 112.0*
CCc1c(C)nc2ncnn2c1Nc1ccc(C(C)=O)cc1 | 45.9* | nt | 63.3% | -12.4% | 6.4% | 108.8*
Cc1oc(CC(C)C)cc1C(=O)Nc1ccc(C(=O)O)cc1 | 56.9* | -19.8% | 26.3% | 11.0% | -9.4% | 43.4
CCOc1ccc(CCNC(=O)CSCC(=O)Nc2cccc(C)c2)cc1OCC | nt | -24.9% | ? | ? | 1.5% | nt
Cc1ccc(C2=NNC(C(O)C(O)C(O)C(O)CO)S2)cc1 (centres undefined) | 24.8* | 96.8% | nt | 15.7% | 42.1% | 56.0*
O=C1C(c2ccc(F)cc2)N(CC2COc3ccccc3O2)C(=O)CN1C1CCCCC1 (centres undefined) | 6.5 | ? | 2.33µM* | 3.2% | 4.1% | -3.1
CCC(=O)Nc1ccc(Cl)c(NC(=S)NC(=O)COc2ccc(Cl)cc2)c1 | -4.3 | 1.85µM* | 32.6% | 7.8% | 6.1%[2.32 µM] | -6.0
Cc1ccc(-c2nc(SC(C)C(=O)N3CCCC3)n[nH]2)cc1 (centres undefined) | nt | ? | -24.2% | -0.2% | 1.8% | nt
COc1ccc(CNC(=O)[C@@H](NC(=O)C2CCN(C(=O)[C@@H](N)CCSC)CC2)C(C)C)cc1 | -1.5 | 18.6% | 4.0% | 5.7% | 4.2% | -3.1
CCOC(=O)Nc1ccc2c(c1)ncn2C1CCCCC1 | 26.6* | -7.4% | -22.3% | 19.7% | -12.1% | 82.4*
CCOC(=O)Cc1csc(NS(=O)(=O)c2ccc([N+](=O)[O-])cc2)n1 | -3.2 | ? | -16.7% | 6.7% | 8.3% | -16.3
Cc1ccc(C(=O)OCC(=O)c2ccc(Br)cc2)cc1S(=O)(=O)N1CCOCC1 | nt | nt | nt | 3.1% | -2.0% | nt
[Cl-].[Cl-].[Hg+2] | nt | 2.39µM* | 2.13µM* | nt | nt | nt
C#CCOCCOCCOCCNc1nc(N2CCOCC2)nc(N2CCN(C(=O)CCCCCCCCCCNC(=O)Cn3cc(CCCCCN)nn3)CC2)n1 | nt | ? | 3.7µM* | 18.6% | 26.9% | nt
C#CCOCCOCCOCCNc1nc(N2CCOCC2)nc(N2CCN(C(=O)CCCCCCCCCCNC(=O)[C@@H](CCSC)n3cc(CCO)nn3)CC2)n1 | nt | ? | 0.657µM* | -27.7% | 15.6% | nt
C=CCc1cc(/C=N/n2cnnc2)cc(OCC)c1O | -3.4 | 8.28µM* | ? | ? | 11.6% | 15.4
c1ccc(OCc2nnc(-c3ccccc3)o2)cc1 | 26.4* | 171.6% | 102.8% | 10.4% | -0.6% | 117.8*
O=C(CCNS(=O)(=O)c1ccccc1)N1CCOCC1 | -2.1 | 8.3% | 5.9% | 17.8% | 6.8% | -4.6
CCOC(=O)NN1C(=O)c2ccccc2NC1c1ccccn1 (centres undefined) | 10.0 | 10.4µM* | 8.1% | 8.5% | 66.5% | -4.2
CCCN1CCC(NC(=O)CCc2nnc(Cc3cc(OC)ccc3OC)o2)CC1 | -1.7 | -4.1% | -10.8% | 2.8% | -10.7% | -5.4
COc1cc(N)c(Cl)cc1C(=O)OCC(=O)NCC1CCCCC1 | nt | nt | nt | 10µM* | 20.3% | nt
CC12CCC(=O)N1C(C(=O)OCC(=O)Nc1ccc(C(F)(F)F)cc1)CS2 (centres undefined) | nt | 7.2% | 35.7% | 9.1% | -7.3% | nt
CC(C)c1ccc(C(C(=O)NC2CCCCC2)N(C(=O)c2ccccn2)c2cccnc2)cc1 (centres undefined) | 5.0 | ? | 10.4µM* | 7.2% | -8.4% | -17.7
O=C(NCc1cccs1)C12CC3CC(CC(C3)C1)C2 | -0.6 | ? | 11.4% | 5.8% | 0.0% | 20.6
